Screening data from PubChem BioAssay.
Only some compounds are listed: those with a hit (about 9% of all), similar ones and a draw of the others.
IMPase cell inh – cell-permeable inhibitors of inositol monophosphatase (IMPase) | AID 901 | 120,000 tested, under 10 active | P97697 | CHO-M1 cells, IP1 accumulation, HTRF TR-FRET ratio | inhibition (IP1 accumulation), % at 46.1 µM; active means well fitted curve in the direction sought with a large enough effect in the signal ratio, not every such curve was filed as active; inconclusive means small, poorly fitted or top-dose-only effect, or a change in a side signal; inactive means no such curve, though single readings can be large or run the other way; the % refers to the signal ratio;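 further: cells stimulated with carbachol in lithium chloride buffer; plate controls were DMSO basal wells for no effect and reference inhibitor wells for full effect; higher means more IMPase inhibition seen as more IP1 and lower FRET ratio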
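Measured: the HTRF emission ratio (665/620 nm) plus the 620 nm donor channel, each fitted to the Hill equation to give AC50. Cells were CHO-M1 given compounds up to 46 uM and a 30 min carbachol stimulation at 37C.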
ALDH1A1 block – blocks purified human ALDH1A1 activity; Purified ALDH1A1, NADH fluorescence, propionaldehyde substrate; hit rate 7.3% among 220,000; P00352; Potency, µM (series often up to 75.3 µM), inactives show at the highest dose activity, negative = inhibition, actives largely listed as inhibitors;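 further: potency means the concentration at half of the fitted maximal effect; plate controls were no enzyme wells and a reference inhibitor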
Target sequence (P00352 whole entry, looked up): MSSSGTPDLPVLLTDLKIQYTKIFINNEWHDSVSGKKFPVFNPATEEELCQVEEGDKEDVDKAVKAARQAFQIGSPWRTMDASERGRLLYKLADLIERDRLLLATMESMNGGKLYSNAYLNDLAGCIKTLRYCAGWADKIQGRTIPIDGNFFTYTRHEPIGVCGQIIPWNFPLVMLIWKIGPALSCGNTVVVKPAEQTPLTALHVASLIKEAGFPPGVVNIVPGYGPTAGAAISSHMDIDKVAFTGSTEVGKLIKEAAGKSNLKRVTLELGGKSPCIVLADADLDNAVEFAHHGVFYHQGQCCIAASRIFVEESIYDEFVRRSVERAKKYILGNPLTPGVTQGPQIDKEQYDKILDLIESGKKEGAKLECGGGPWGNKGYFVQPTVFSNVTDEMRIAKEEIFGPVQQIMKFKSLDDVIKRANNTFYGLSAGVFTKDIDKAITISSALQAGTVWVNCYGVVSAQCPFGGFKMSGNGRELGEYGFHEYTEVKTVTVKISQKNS
HPGD inh – HPGD (human) dehydrogenase inhibition. hit rate 4.3% among 150,000. Potency, µM, for inactives: at the top dose activity change, negative = inhibition, most hits filed as inhibitors. AID 894. P15428. purified HPGD, NADH fluorescence kinetic, PGE2 substrate; further: potency means the concentration at half of the fitted maximal effect
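20 nM HPGD preincubated 15 min at room temperature with compound in 50 mM Tris-HCl pH 8, 0.01% Tween 20. Started with 1 mM NAD+ and 30 uM prostaglandin E2; NADH fluorescence (360/450 nm) read 5 times over 30-s intervals, last minus first.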
* marks the source's active call; other numbers are inactive results; ? = inconclusive; / = no result shown; [ ] = another dose, or the depositor's remark. Unless noted, the call rests on the fitted dose curve; in most records, active means well fitted inhibition curve with a large enough effect (not every such curve was filed as active); inconclusive means small, poorly fitted or top-dose-only effect, or another doubt; inactive means no such curve, though single readings can be large or run the other way. Unless noted, on the % scale 0 is the no-effect control and ±100 the full control effect.

SMILES	IMPase cell inh	ALDH1A1 block	HPGD inh
CN(C)c1cccc(NC2=CC(=[N+]3CCOCC3)CC(C)(C)C2)c1	-0.3	28.2µM*	?
COc1ccc(C2=C(Nc3ccccc3)c3ccccc3C2=O)cc1	-8.8	10.0%	-6.9%
C=COCCNC(=O)Nc1ccc(Cl)c(Cl)c1	13.7	-0.8%	20µM*
CC1CCCCC1NC(=O)c1ccc(S(=O)(=O)N2CCCC2)cc1 (stereo not given)	2.5	?	-0.3%
COc1ccc(CC(=O)NC(C)c2nnc(SCCC(=O)Nc3ccccc3)n2C)cc1 (stereo not given)	/	-11.5%	/
CC(C)NC(=S)N=Nc1c(O)[nH]c2ccc([N+](=O)[O-])cc12	/	10µM*	/
COc1ccccc1N1C(=O)C(Cl)=C(Nc2ccccc2O)C1=O	/	12.6µM*	/
COc1ccccc1N1CCN(C(=O)c2ccc3c(=O)n(Cc4ccco4)c(=S)[nH]c3c2)CC1	11.8	?	-1.7%
COc1ccccc1-c1nnc2sc(COc3ccc(Cl)cc3)nn12	7.3	11.1%	-24.1%
CCOc1nc(-c2ccc(C)cc2)ccc1-c1noc(-c2ccccc2F)n1	-13.9	/	/
CC(=O)c1ccc(N=Nc2ccc(C)cc2)cc1	/	10.6%	/
O=C(c1ccc(Cl)cc1)c1cnc(Nc2ccccc2Cl)s1	-7.9	-3.0%	-22.8%
Cc1sc2ncnc(OCC(=O)N3CCN(S(=O)(=O)c4ccccc4)CC3)c2c1C	13.2[0.0738 µM]	-8.3%	-2.9%
CCn1cc(C(C)NC(=O)Nc2ccc3c(c2)OCO3)c(C)n1 (stereo not given)	/	2.5%	/
O=C(COC(=O)Cc1ccc(-c2ccccc2)cc1)NCc1ccc(F)cc1	/	-4.8%	-2.6%
Nc1ccc(S(=O)(=O)Nc2ccccn2)cc1	0.4[20.6 µM]	1.3%	-12.4%
CCc1cccc(CC)c1NC(=S)NCCc1c(C)[nH]c2ccccc12	/	-8.0%	-4.2%
CCOc1ncccc1C(=O)NCc1ccccc1Cl	/	-8.0%	/
CN1CCN(/C=C2\SC(=S)NC2=O)CC1	-3.2	1.1%	-12.0%
CCCOC(=O)NC(CC)COC(=O)Nc1cccc(C)c1C (stereo not given)	5.3	6.2%	-1.1%
Cc1nn(Cc2ccccc2)c(C)c1/C=N/NC(=O)CNc1cccc(C(F)(F)F)c1	5.2	-9.0%	-9.9%
O=C(c1c[nH]c(C(=O)C(Cl)(Cl)Cl)c1)c1ccccc1Br	/	1.78µM*	/
O=C1OCCC1Sc1nnc(-c2ccc(Br)cc2)o1 (stereo not given)	7.5	-7.4%	-5.9%
O=C1CSc2ccc(C(=O)NCCC3=CCCCC3)cc2N1	4.3	6.9%	-6.4%
CCN1C(=O)c2cccc3c(S(=O)(=O)Nc4ccccn4)ccc1c23	-3.5	7.94µM*	-5.0%
SMILES	IMPase cell inh	ALDH1A1 block	HPGD inh
NC(=O)/C=C/C(=O)Nc1ccc(Cl)cc1	/	2.24µM*	/
Cc1ccc(-c2csc(=S)n2CC(=O)OCC(=O)NCc2ccc(F)cc2)cc1	17.0	12.6µM*	15.8µM*
COC(=O)C1=NN(N=O)C2(CC(=O)N(c3cc(C)cc(C)c3)C2=O)C1 (stereo not given)	2.1	8.91µM*	31.6µM*
O=C(NC1CCCCCC1)C(=S)N1CCOCC1	/	10µM*	/
CCOc1ccc(NC(=O)Cn2nnc3c(cnn3-c3ccc(F)cc3)c2=O)cc1	/	7.94µM*	/
Cc1ccc(CCN2C(=O)c3ccccc3C2C(=O)NCc2cccnc2)cc1 (stereo not given)	/	1.5%	/
COC(=O)NNC(=O)c1ccc(C)c(Br)c1	/	-3.6%	-22.6%
O=C(NCC1CCCO1)c1ccc(NS(=O)(=O)c2ccccc2)cc1 (stereo not given)	/	-0.3%	/
COc1cc2cc(CN(Cc3cccnc3)C(=O)Nc3ccccc3)c(=O)[nH]c2cc1OC	/	2.9%	/
CCCNc1sc(S(=O)(=O)CCC)nc1S(=O)(=O)c1ccc(C)cc1	/	10µM*	/
Nc1nc(CC(=O)O)cs1	/	-13.5%	-5.6%
COC(=O)c1cc(=O)n(Cc2ccco2)c(=Nc2ccc(F)c(Cl)c2)s1	15.6	3.55µM*	-10.0%
N#CCSCC(=O)Nc1ccc(Cl)cc1	0.7	?	-28.4%
O=C(/C=C/c1ccc(F)cc1)NCc1ccco1	/	-2.7%	25.1µM*
CN(C(=O)c1ccc(Cl)c(S(=O)(=O)N2CCOCC2)c1)c1ccccc1C(=O)O	-6.0	-2.2%	2.4%
COc1ccc(C(NC(=O)/C=C/c2ccco2)c2ccc(OC)c(OC)c2)cc1OC	-5.9	?	-12.5%
CCCN(C#N)c1nc(NCC)nc(NC(C)C)n1	0.1	10µM*	-4.7%
CC1=NCCN1S(=O)(=O)c1cc([N+](=O)[O-])ccc1Cl	/	7.94µM*	/
Cc1cc(C)cc(OC(=O)C23CCC(C)(C(=O)O2)C3(C)C)c1 (stereo not given)	/	-1.5%	/
O=C(O)[C@H](C1NCCS1)N1C(=O)c2ccccc2C1=O (stereo not given in full)	/	-1.2%[13.5 µM]	-9.1%
COc1ccc(-c2nnc(SCC(=O)N3CCC(Cc4ccccc4)CC3)o2)cc1OC	1.9	?	-12.8%
Cc1ccc(Nc2c([N+](=O)[O-])cc(C(=O)N3CC(=O)Nc4ccccc43)cc2[N+](=O)[O-])c(C)c1	3.2	8.4%	15.8µM*
Cc1ccc(CN2CCNC(=O)C2CC(=O)NCC(F)(F)F)o1 (stereo not given)	/	-6.4%	/
Cc1ccc(SCCNC(=O)CN(c2cccc(C)c2C)S(C)(=O)=O)cc1	-1.7	/	/
Cc1ccccc1-n1c(SCC(=O)c2cc(C)n(C)c2C)nnc1-c1cccnc1	5.0	?	25.1µM*
SMILES	IMPase cell inh	ALDH1A1 block	HPGD inh
CCOc1cc(C2NC(=O)NC(O)(C(F)(F)F)C2C(=O)c2ccc(Cl)cc2)ccc1O (stereo not given)	-2.1	?	-13.6%
CC(=O)/C=C(\C)NCCNc1c(F)c(F)c(CO)c(F)c1F	6.3	7.9%	/
Cc1ccc(S(=O)(=O)NCC(C)NS(=O)(=O)c2ccc(C)cc2)cc1 (stereo not given)	9.6	0.398µM*	-6.0%
COc1ccccc1CC(=O)NCC1CCCO1 (stereo not given)	-2.1	-6.6%	25.1µM*
Cc1ccnc(NC(=O)CN2C(=O)c3ccccc3C2=O)c1	/	0.0%	/
COc1ccc(C(=O)/C=C/Nc2ccc(S(=O)(=O)Nc3cccc(C(C)=O)c3)cc2)cc1	-5.3	?	?
O=C(NC(c1ccccc1)c1ccccn1)c1cccc([N+](=O)[O-])c1 (stereo not given)	/	14.1µM*	/
O=[N+]([O-])c1cc(S(=O)(=O)N2CCCCCC2)ccc1Cl	/	-3.0%	/
CCCCc1ccc(NC(=O)COCC)cc1	4.8	14.1µM*	10µM*
O=C(Cc1nn[nH]n1)Nc1ccc(F)cc1F	/	10.2%	/
O=C(NC1CCCCCC1)C(=S)N1CCCC1	/	-6.4%	/
